From PubChem BioAssay
AmpC inh detg – inhibitors of E. coli AmpC beta-lactamase with detergent. P00811. AmpC hydrolysis of nitrocefin, absorbance 480 nm, 0.01% Triton. Potency, µM (top dose mostly 114 µM), without a hit: top-dose activity change, negative = inhibition, actives largely listed as inhibitors. 370,000 compounds, 0.041% hits;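 also: 0% = no-compound wells and -100% = no-enzyme wells; nearly all actives have a fitted effect of over 25% in size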
Target sequence (P00811 whole entry, looked up): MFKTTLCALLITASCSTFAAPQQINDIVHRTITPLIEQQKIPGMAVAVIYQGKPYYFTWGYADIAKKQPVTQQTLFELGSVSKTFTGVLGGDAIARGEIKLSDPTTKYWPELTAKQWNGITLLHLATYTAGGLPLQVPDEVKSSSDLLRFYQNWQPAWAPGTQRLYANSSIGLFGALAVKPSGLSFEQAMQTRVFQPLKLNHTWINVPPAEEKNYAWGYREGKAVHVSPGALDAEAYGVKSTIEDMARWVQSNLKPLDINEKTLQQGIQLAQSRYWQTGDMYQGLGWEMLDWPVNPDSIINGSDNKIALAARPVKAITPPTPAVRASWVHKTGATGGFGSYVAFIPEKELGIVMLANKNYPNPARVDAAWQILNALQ
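20 mM phosphate pH 7.0 + 0.01% (detergent screen) or 0.0001% Triton X-100; 5.3 nM AmpC reagent; cpd preinc 15 min RT; nitrocefin (800 uM stock) to start; A480 q20 s × 4 min; Activity was normalised to no-enzyme and no-compound control wells.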
Sm TGR inh – S. mansoni TGR enzyme inhibition. Q962Y6. purified TGR, DTNB reduction, TNB absorbance 405 nm. Potency, µM (top dose mostly 114 µM), for the others: at the highest dose activity change, negative = inhibition, most hits filed as inhibitors. 360,000 compounds, 3% hits. AID 485364; also: nearly all actives have a fitted effect of over 60% in size
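First, TGR (20 nM dispensed) and NADPH were mixed with compound. Second, a 15 min room-temperature incubation followed. Third, further NADPH and then DTNB were added to start the reaction. Finally, TNB absorbance was monitored kinetically.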
AmpC inh no detg – inhibitors of E. coli AmpC beta-lactamase without detergent; AmpC nitrocefin hydrolysis, absorbance 480 nm, 0.0001% Triton; AID 485341; 330,000 compounds, 0.52% hits; Potency, µM (highest dose often 57.1 µM), without a hit: at the highest dose activity change, negative = inhibition, hits mostly inhibitors;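 also: plate controls were no compound for no effect and no enzyme for full effect; nearly all actives have a fitted effect of over 20% in size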
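20 mM phosphate pH 7.0 + 0.01% (detergent screen) or 0.0001% Triton X-100; 5.3 nM AmpC reagent; cpd preinc 15 min RT; nitrocefin (800 uM stock) to start; A480 q20 s × 4 min; Activity was normalised to no-enzyme and no-compound control wells.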
* = called active by the depositor; ? = inconclusive; . = no result given. Most compounds without a hit are left out; they make up all but 3.3% or so of the library. Calls follow the shape of the dose curve; as a rule, active = well fitted curve in the direction sought with a large enough effect; inconclusive = small, poorly fitted or top-dose-only effect, or another doubt; inactive = no such curve, though single readings can be large; an effect the other way counts as inactive or inconclusive. Unless noted, % is scaled to controls: 0 for no effect and ±100 for the full control effect; potency is read from the fitted curve at half-maximal effect.

SMILES | AmpC inh detg | Sm TGR inh | AmpC inh no detg
O=C(Nc1ccc(Br)cc1)C1CCCN1S(=O)(=O)c1ccc(F)cc1 (stereo not drawn) | 5% | -3% | .
COc1cc(CC2C(=O)Nc3ccccc32)cc(C)c1O (stereo not drawn) | -8% | 40µM* | -14%
Cc1ccc(NC(=O)C2Cc3ccccc3CN2C(=O)c2ccco2)cc1S(=O)(=O)N(C)C (stereo not drawn) | 0% | 40µM* | -22%
COc1ccc(NS(=O)(=O)c2ccc(NC(=O)N3CCCC3)cc2)cc1 | -6% | ? | .
COc1ccc2sc(N(Cc3cccnc3)C(=O)C3COc4ccccc4O3)nc2c1 (stereo not drawn) | 1% | -6% | .
CC(=O)CC(=O)NC1C2CC3CC(C2)CC1C3 (stereo not drawn) | -8% | ? | 9%
CC1(C)CC(=O)C(C=NCCN2CCOCC2)=C(O)C1 | 3% | ? | -12%
CCN(CC)C(=O)c1c(NC(=O)c2ccccc2)sc(C)c1C | ? | -22% | -17%
O=C(/C=C/c1ccco1)Nc1nc(-c2ccc(F)c(F)c2)cs1 | 3% | 40µM* | -45%
O=C(NCCCN1CCN(c2ccc(F)cc2)CC1)c1cnn(-c2ccc(F)cc2)c1-n1cccc1 | ? | -4% | .
Cc1ccc(S(=O)(=O)c2nc(-c3ccco3)oc2N2CCC(C)CC2)cc1 | -4% | 40µM* | -15%
O=C(c1ccco1)N1CCN(C2CC(=O)N(c3ccc(F)c(Cl)c3)C2=O)CC1 (stereo not drawn) | -10% | 20µM* | -1%
O=C(NCc1cccs1)[C@@H]1CSC2c3ccccc3C(=O)N21 (stereo partly drawn) | -11% | 18% | -50%
O=C(CSC1CS(=O)(=O)c2cc([N+](=O)[O-])ccc21)NNC(=O)c1ccccc1 (stereo not drawn) | 8% | -2% | -24%
Cc1ccccc1CN1CCN(CC(=O)NCc2ccco2)C1=O | 1% | 40µM* | 1%
O=C(NCc1ccc(F)cc1)c1ccc(CS(=O)(=O)c2ccc(Cl)cc2)o1 | -1% | -10% | .
COc1ccc(NC(=O)/C(Cl)=C(/Cl)S(=O)(=O)Cc2ccc(C)cc2)cn1 | ? | 2.5µM* | -11%
Cc1ccc(C(=O)N[C@@H](C)CN2C3=NC[C@H](Cc4ccccc4)N3C[C@H]2Cc2ccc(O)cc2)cc1Br | 1% | ? | 51%
COc1ccc2ccccc2c1CN1CCN(C(=O)c2ccco2)CC1 | -8% | -20% | 110%
COc1ccc(C2CC(=O)c3cc(-c4nc(-c5cccc(Cl)c5)cs4)c(=O)[nH]c3C2)cc1OC (stereo not drawn) | 17% | 5% | .
CCc1cccc(NC(=O)C2CCN(C(=O)c3cnn(-c4ccccc4)c3-n3cccc3)CC2)c1 | 10% | 1% | .
COc1cc(O)c(C(=O)O)c(CCc2ccccc2)c1 | . | . | -24%
CC(=O)Nc1ccc2c(c1)CCCC2=O | -9% | 32µM* | -9%
C=CCSC1=N/C(=C\c2ccsc2)C(=O)S1 | ? | -28% | -48%
COc1cccc(CSc2nc3n(n2)C(c2cccs2)C(C(=O)Nc2ccccc2C)=C(C)N3)c1 (stereo not drawn) | -4% | 1% | .
SMILES | AmpC inh detg | Sm TGR inh | AmpC inh no detg
CCOC(=O)c1c(C)c(C(=O)N2CCN(C(=O)c3ccco3)CC2)c(C)n1C | -3% | 7% | 5%
CCN1C(=O)/C(=C/c2ccc3c(c2)CCN3CCCCl)C(=O)NC1=S | -2% | 8.9µM* | -37%
COc1ccc(Cn2c(CO)cnc2SCc2ccc(C)cc2)cc1 | 4% | -2% | .
CC1(C)CC(=O)C(CC(=O)Nc2ccc(S(N)(=O)=O)cc2)=C(O)C1 | -1% | -35% | -23%
CCOc1ccc(NC(=O)CCSc2nc(-c3ccc4c(c3)OCO4)cc(C(F)(F)F)n2)cc1 | 24% | 1% | .
COc1cc(CNc2ccc(N3CCCC3)cc2)ccc1OCc1ccccc1F | ? | ? | -27%
COc1ccc(CCNC(=O)C(=O)NCC(c2ccco2)S(=O)(=O)c2ccccc2)cc1OC (stereo not drawn) | 0% | 13µM* | .
Nc1nc(SCc2ccccc2Cl)nc2nc3c(cc12)CCCC3 | -1% | 9% | -28%
CC(C)c1ccc(NC(=O)c2cccn2-c2nnc(N3CCCCC3)s2)cc1 | 3% | 0% | .
O=C(OCC(=O)N1CCN(c2ccccc2)CC1)c1ccc2ccccc2n1 | -4% | 45µM* | 17%
Cc1ccc(-n2c(=O)[nH]c3c(C(N)=O)nc(CC(C)C)nc32)cc1 | ? | 1% | -7%
O=C(CC(=O)Nc1ccccc1[N+](=O)[O-])Nc1ccccc1[N+](=O)[O-] | 0% | 89µM* | -45%
COc1ccc(C(C)=O)cc1CN(C)C | 0% | 5µM* | .
CCn1cc(C(=O)NC(=S)Nc2ccccc2[N+](=O)[O-])cn1 | -4% | -4% | -2%
COc1ccccc1N1CCN(Cc2ccco2)CC1 | 3% | -32% | -6%
Cn1c(-c2ccccc2)c(C(=O)CCl)c2ccccc21 | 1% | 6.3µM* | -23%
COc1ccc(NC(=O)COc2ccc(-n3cnnn3)cc2)cc1OC | -6% | 1% | -13%
O=C(NC(Cc1ccccc1)C(=O)O)/C(=C/c1ccccc1)NC(=O)c1ccc(Br)o1 (stereo not drawn) | -2% | -6% | -19%
O=Cc1[nH]c2ccccc2c1N(C(=O)CCl)c1ccc([N+](=O)[O-])cc1 | -3% | 3.2µM* | -49%
Cc1ccccc1C(=O)Nc1cccc(OCc2cc(=O)n3cccc(C)c3n2)c1 | 17% | -5% | .
CCN(CCCNC(=O)CN1N=C(c2ccc(OC)cc2)CCC1=O)c1cccc(C)c1 | 4% | -4% | .
CCC1CCCCN1S(=O)(=O)c1ccc2c(c1)CCN2C(=O)C1CCC1 (stereo not drawn) | ? | -1% | 0%
CCOc1cccc(CC(=O)N2CCc3c([nH]c4ccccc34)C2c2ccc(C)cc2)c1OCC (stereo not drawn) | 0% | 3% | .
CCn1c(SCc2ccccc2C)nc(=O)c2c(C(=O)OC)cc(C3CC3)nc21 | 0% | 0% | .
CC(C)NC(=O)c1ccc2c(c1)nc1n2CCCCC1 | 20% | 10% | .
O=C(O)c1cccc(Cn2c(Cl)c(/C=N/NC(=O)c3ccccc3O)sc2=O)c1 | 7% | 40µM* | -37%
Cn1c(SCC(=O)Nc2nccs2)nnc1-c1ccc(S(=O)(=O)N2CCCC2)cc1 | -11% | 6% | -15%
CC1CCN(c2oc(/C=C/c3ccc(F)cc3)nc2C#N)CC1 | 0% | 1% | .
C#CCNC(=O)C1=C[C@@H](c2ccc3c(c2)OCO3)[C@H](CCCO)[C@@H](OCC)O1 | -8% | 45µM* | 23%
Cc1onc(-c2ccccc2)c1-c1ccnc(N)n1 | 6% | -1% | -21%
